± gives the standard deviation of the averaged measurements.
Legend:
[1] = system: Escherichia coli Nissle 1917; experiment: area under OmniLog respiration curve over 48 h (OmniLog units x h); higher = more growth / nutrient utilisation; extreme values may be limits of the assay; conditions: incubation: 48 h, 37 °C
[2] = system: Escherichia coli Nissle 1917; experiment: DuctApe activity index of respiration/growth curve (0 no growth to 9 maximum) (index 0-9); higher = more growth / nutrient utilisation, active = 3 or more; extreme values may be limits of the assay; conditions: incubation: 48 h, 37 °C
[3] = nutrient role: C-Source, carbohydrate
[4] = nutrient role: C-Source, carboxylic acid
[5] = nutrient role: N-Source, inorganic
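For DuctApe activity index of respiration/growth curve (0 no growth to 9 maximum) in this document: biolog PM4 phosphorus and sulfur plates, tetrazolium violet dye reduction read in the OmniLog every 15 min, kinetic curves scored by DuctApe, each plate run in triplicate.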

**Q.** How did the “area under OmniLog respiration curve” value [1, 3] turn out when `N#C[C@H](O[C@@H]1O[C@H](CO[C@@H]2O[C@H](CO)[C@@H](O)[C@H](O)[C@H]2O)[C@@H](O)[C@H](O)[C@H]1O)c1ccccc1` [Amygdalin] was run?
**A.** 4.97 ± 0.43

**Q.** What about the DuctApe activity index [2, 3] of the same compound?
**A.** 0 (inactive)

**Q.** With `O=C(O)CCCO` [g-Hydroxybutyric acid] as the compound, how does the “area under OmniLog respiration curve” value [1, 4] read?
**A.** 5800 ± 210

**Q.** What about the DuctApe activity index [2, 4] of the same compound?
**A.** 7 (active)

**Q.** How did the “area under OmniLog respiration curve” value [1, 4] turn out when `O=C(O)CC(Br)C(=O)O` (stereo not drawn) [Bromosuccinic acid] was run?
**A.** 7400 ± 380

**Q.** And the DuctApe activity index [2, 4]?
**A.** 8 (active)

**Q.** What does the source list for `O=[N+]([O-])O` [Nitrate]?
**A.** area under OmniLog respiration curve [1, 5]: 4.72; DuctApe activity index [2, 5]: 0 (inactive)

Source: the supplement of paper PMC9801561
